hcDAF-12 act = H. contortus DAF-12 nuclear receptor activators, primary screen, cell-based, luminescence, HEK293, lit1-tk-luc reporter; HEK293 hcDAF-12 lit1-tk-luc reporter; 0% DMSO, 100% Δ7-dafachronic acid; activation, % at 6.8 µM; hit rate 1.4% among 370,000;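 active = activation above the mean of all tested compounds plus 3 SD, cut at about 5.5% in these data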;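 also: 100% = response to 3 µM Δ7-dafachronic acid high control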
DAX1 inh-1 = DAX1 (NR0B1) inhibitors on StAR promoter, primary screen, cell-based, luminescence, SF-1 (NR5A1), full-length DAX-1; hit rate 1.1% among 370,000; HEK293T StAR-luciferase reporter, SF-1/DAX-1 repression relief; inhibition, % at 6.8 µM;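 active = inhibition above the mean over all tested compounds plus 3 SD, cut at about 3.6% in these data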;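 also: 0% = DAX-1 cells with DMSO and 100% = cells lacking DAX-1 with DMSO; higher inhibition means more luminescence from relief of DAX-1 repression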
AHR act = AHR activators, primary screen, cell-based, luminescence, luciferase reporter, human | Aryl hydrocarbon receptor (Homo sapiens), P35869 | AHR-responsive luciferase reporter cells | activation, % at 5 µM | hit rate 2.5% among 320,000; in the data active = activation above about 47%;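 also: 0% = vehicle wells and 100% = reference agonist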
ssDAF12 agonist = S. stercoralis DAF-12 nuclear receptor activators, primary screen, cell-based, luminescence, HEK293, GRIP1 co-expression, lit1-tk-luc | Nuclear hormone receptor DAF-12 (Strongyloides stercoralis) | HEK293 ssDAF-12/GRIP1 lit1-tk-luc reporter; % of 3 µM dafachronic acid response | activation, % at 6.8 µM | hit rate 1% among 370,000 | AID 652126, 2013;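 active = activation above the mean over all tested compounds plus 3 SD, cut at about 0.9% in these data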;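 also: 0% = DMSO-only wells and 100% = 3 µM delta7-dafachronic acid wells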
hgDAF12 agonist = H. glycines DAF-12 receptor agonists, primary screen, cell-based, luminescence, HEK293, GAL4 fusion, UAS-luciferase. hit rate 1.8% among 370,000. AID 687014, 2013. HEK293 GAL4-hgDAF12 UAS-luciferase reporter, agonist luminescence; normalized to butyrate control. activation, % at 6.8 µM. Nuclear hormone receptor DAF-12 (Heterodera glycines), GAL4 fusion;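 active = activation above a cutoff set at the mean of all screened compounds plus 3 SD, cut at about 10% in these data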;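 also: 0% = DMSO wells and 100% = sodium butyrate wells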
DAX1 inh-2 = DAX1 (NR0B1) inhibitors, primary screen, cell-based, HEK293, Gal4-DAX1, luciferase luminescence. Nuclear receptor subfamily 0 group B member 1 (Homo sapiens), P51843. hit rate 0.99% among 340,000. AID 504766, 2011. HEK293 Gal4-DAX1 luciferase reporter. inhibition, % at 6.75 µM;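 active = inhibition above the mean over all tested compounds plus 3 SD, cut at about 4.2% in these data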;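 also: 0% = DAX1-transfected cells with DMSO and 100% = empty-vector control cells with DMSO; inhibition shows as a rise in luminescence from relieved DAX1 repression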
Target sequence (P51843 207-470 limits assumed): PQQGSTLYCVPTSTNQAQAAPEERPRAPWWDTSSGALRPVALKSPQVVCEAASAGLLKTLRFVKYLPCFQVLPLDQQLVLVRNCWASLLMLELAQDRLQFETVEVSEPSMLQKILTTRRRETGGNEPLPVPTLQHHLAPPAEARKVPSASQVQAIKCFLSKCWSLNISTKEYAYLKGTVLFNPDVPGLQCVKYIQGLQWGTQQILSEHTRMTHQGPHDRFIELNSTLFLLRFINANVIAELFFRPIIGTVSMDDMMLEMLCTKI
AHR act confirm = AHR activators, confirmation, cell-based, luminescence, luciferase reporter, human. shares compounds with AHR act. human cells, AHR-responsive luciferase reporter. activation, % at 9 µM. hit rate 87% among 2,300. AID 2845, 2010; in the data active = activation above about 49%;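 also: HepG2 hepatoma cells carrying a DRE-driven firefly luciferase reporter; 0% = vehicle wells and 100% = reference agonist wells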
PXR counter = human PXR activators, counter-screen for AHR activator project, cell-based, luciferase luminescence. shares compounds with AHR act. cell-based PXR reporter. activation, % at 11.6 µM. hit rate 88% among 2,300; in the data active = activation above about 11%;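 also: human hepatoma DPX-2 cells expressing full-length human PXR; 0% = DMSO and 100% = reference agonist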
LXRb hcDAF ctr = LXR agonists, Gal4 luciferase reporter, confirmation, counter-screen for hcDAF-12 agonist project, cell-based, luminescence, HEK293, H. contortus campaign. shares compounds with hcDAF-12 act. HEK293 Gal4-LXR tk-luc reporter, 24 h; normalized: DMSO 0%, positive control 100%. activation, % at 6.8 µM. 3,400 tested, under 10 active. AID 743027, 2013;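 active = mean percent activation of the reporter above a cutoff set as the average over tested compounds plus their standard deviation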
Target sequence (P55055 whole entry, looked up, the tested form may be a part): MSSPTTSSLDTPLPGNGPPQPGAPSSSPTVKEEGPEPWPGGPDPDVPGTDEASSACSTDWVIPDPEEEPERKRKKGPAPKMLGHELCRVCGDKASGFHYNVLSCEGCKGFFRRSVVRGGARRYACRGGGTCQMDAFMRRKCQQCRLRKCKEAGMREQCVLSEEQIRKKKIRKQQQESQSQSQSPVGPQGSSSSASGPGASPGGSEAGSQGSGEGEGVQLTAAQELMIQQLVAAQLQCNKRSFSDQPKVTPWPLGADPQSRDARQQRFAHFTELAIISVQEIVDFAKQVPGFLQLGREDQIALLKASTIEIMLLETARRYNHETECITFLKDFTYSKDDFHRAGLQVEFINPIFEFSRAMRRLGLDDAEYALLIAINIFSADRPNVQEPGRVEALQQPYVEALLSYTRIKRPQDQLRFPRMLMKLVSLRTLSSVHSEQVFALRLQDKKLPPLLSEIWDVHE
hcDAF12 ag = H. contortus DAF-12 receptor agonists, confirmation, cell-based, luminescence, HEK293, lit1-tk-luc, triplicate | shares compounds with hcDAF-12 act | hit rate 61% among 3,400 | HEK293 hcDAF-12 lit1-tk-luc reporter; % of Δ7-dafachronic acid response | activation, % at 6.8 µM | AID 743032, 2013;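 active = mean activation across triplicate tests above the threshold derived from the earlier primary screen, cut at about 5.5% in these data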;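 also: 0% = DMSO only wells and 100% = 3 µM Δ7-dafachronic acid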
* marks the source's active call; other numbers are inactive results; / = no result shown. An excerpt weighted towards active compounds, which were near 5.7% of everything screened.

SMILES | hcDAF-12 act | DAX1 inh-1 | AHR act | ssDAF12 agonist | hgDAF12 agonist | DAX1 inh-2 | AHR act confirm | PXR counter | LXRb hcDAF ctr | hcDAF12 ag
CCc1ccc(N(C(=O)c2csnn2)C(C(=O)NC(C)(C)C)c2cccnc2)cc1 (centres undefined) | -0.5 | 2.3 | 1.0 | -0.3 | 2.3 | 0.4 | / | / | / | /
O=C(COC(=O)CC1CCCC1)Nc1cc2c(cc1Cl)C(=O)c1ccccc1C2=O | 9.1* | 2.6 | 117.4* | 0.3 | 7.1 | 1.6 | 139.3* | 16.5* | 0.7 | 6.1*
Cc1cc(C)n(C(=O)CCC2COc3ccccc3O2)n1 (centres undefined) | 1.3 | -0.4 | 0.3 | -1.1 | -1.1 | 0.8 | / | / | / | /
CCc1ccc(N=Nc2ccc(O)c3[nH]cnc23)cc1 | 7.8* | 0.7 | 100.9* | 1.0* | 8.1 | 5.3* | 92.9* | 10.6* | 0.3 | 8.6*
Cc1ccc(OCc2nc(-c3ccccn3)no2)c(Br)c1 | 5.5 | 3.4 | -10.0 | 0.0 | 2.4 | -2.0 | / | / | / | /
CCc1ccc(Nc2nnc(SCC(=O)NC(=O)CN3CCCC3=O)s2)cc1 | 0.3 | -0.1 | -3.0 | -0.7 | 1.7 | 0.6 | / | / | / | /
CCOC(=O)C1(C)CCCN(C(=O)c2cccc(C(F)(F)F)c2)C1 (centres undefined) | 0.2 | -0.4 | / | -1.3 | 2.8 | / | / | / | / | /
Cc1ccc(-c2ccc(/C=N/NC(N)=S)o2)cc1 | 10.3* | 0.2 | 99.6* | 1.7* | 7.4 | 3.4 | 89.8* | 13.1* | 0.4 | 7.5*
CCc1ccc2c(c1)Sc1ccccc1CC2N1CCN(C)CC1 (centres undefined) | 0.1 | 1.0 | -0.1 | -0.7 | 1.0 | -1.9 | / | / | / | /
Cc1ccccc1NC(=O)N1c2ccccc2CC1C (centres undefined) | -2.6 | 0.1 | -10.4 | -1.5 | 0.8 | -0.6 | / | / | / | /
O=C1N=c2ccc(Br)cc2=C1c1sc(=S)n(NS(=O)(=O)c2ccccc2)c1O | 6.6* | 0.9 | 82.9* | 0.1 | 0.8 | -0.2 | 20.3 | 23.3* | -0.2 | 2.9
Cn1c(CNc2ccc(Cl)cc2)nc2ccccc21 | 16.2* | 4.3* | 87.0* | 2.9* | 12.7* | 2.0 | 139.3* | 36.0* | 1.0 | 11.1*
COc1ccc2nc(N(CCN(C)C)C(=O)c3ccc4ccccc4c3)sc2c1 | 1.7 | -0.3 | 5.2 | -0.7 | 0.7 | -0.1 | / | / | / | /
CC1S/C(=N/N=C2CCCCC2)NC1=O (centres undefined) | 0.8 | 0.7 | 14.8 | -0.6 | 1.0 | 0.8 | / | / | / | /
O=C(CSc1nc2ccc([N+](=O)[O-])cc2s1)NC1CCS(=O)(=O)C1 (centres undefined) | 1.5 | -1.5 | 11.4 | -0.8 | 0.2 | -0.3 | / | / | / | /
CN1/C(=C/C(=O)C2CCC2)Sc2ccccc21 | 8.1* | 2.7 | 138.0* | -0.1 | 12.3* | 0.5 | 137.6* | 22.6* | 0.3 | 3.8
N#C/C(=C\c1ccc[nH]1)C(=O)Nc1ccccc1Cl | 11.1* | 2.6 | 96.0* | 1.2* | 5.0 | 1.9 | 99.5* | 28.7* | 0.9 | 11.7*
CCC(NC(=O)c1[nH]c(C)c(C(C)=O)c1C)c1ccc(Br)cc1 (centres undefined) | -0.2 | -0.2 | 7.4 | -1.7 | -1.8 | -0.4 | / | / | / | /
CCN(CC)C(=S)Nc1ccc([N+](=O)[O-])cc1 | 0.8 | -0.3 | 23.6 | -1.6 | 2.0 | -0.1 | / | / | / | /
O=C(NCc1ccccc1)C(c1ccccc1F)n1c(=O)c(-c2cc3ccccc3[nH]2)nc2ccccc21 (centres undefined) | 3.4 | -1.1 | / | -0.2 | 0.9 | / | / | / | / | /
CN1/C(=C/C(=O)c2cccs2)Sc2ccccc21 | 21.8* | 4.4* | 86.3* | 4.5* | 17.7* | 1.0 | 115.2* | 22.9* | 2.2 | 24.0*
COc1cccc(-c2nc(CS(=O)(=O)CC(=O)Nc3ccccc3C)c(C)o2)c1 | -0.9 | 0.0 | 4.7 | -1.2 | -0.5 | -0.1 | / | / | / | /
Cc1ccc(C(=O)NCCONC(=O)c2ccc(C)cc2)cc1 | -0.8 | 0.8 | 2.0 | -1.2 | 0.3 | 0.0 | / | / | / | /
O=C(Nc1ccccc1)N1CCc2ccccc2C1 | 6.8* | 1.4 | 103.0* | 0.4 | 10.8* | 1.5 | 132.4* | 16.4* | 1.1 | 7.9*
CCOC(=O)c1ccc(N=Nc2c(C)[nH]n(-c3ccccc3)c2=O)cc1 | 3.2 | 0.3 | 3.4 | -1.6 | -0.5 | 1.8 | / | / | / | /
SMILES | hcDAF-12 act | DAX1 inh-1 | AHR act | ssDAF12 agonist | hgDAF12 agonist | DAX1 inh-2 | AHR act confirm | PXR counter | LXRb hcDAF ctr | hcDAF12 ag
Cn1ccsc1=NC(=O)c1ccc(OC(F)(F)F)cc1 | 8.2* | 0.4 | 98.0* | -0.2 | 10.3 | 4.1 | 109.1* | 23.8* | 0.7 | 4.2
NC(=O)c1c(NC(=O)c2ccccc2)sc2c1CCC2 | 15.6* | 1.4 | 124.6* | 2.1* | 15.3* | 4.5* | 146.1* | 24.1* | 1.8 | 18.8*
O=C(c1cccc(S(=O)(=O)NCc2ccccc2)c1)N1CCN(c2ccccc2)CC1 | -1.9 | -4.5 | -1.1 | -1.3 | 1.0 | -0.8 | / | / | / | /
Cc1nc(N/N=C/c2ccccc2)nc(N(C)c2ccccc2)c1[N+](=O)[O-] | -1.1 | -0.2 | 8.7 | -0.7 | 0.2 | 2.7 | / | / | / | /
O=c1[nH]c2ccccc2c2nc3ccccn3c12 | 8.1* | 1.1 | 91.3* | 1.7* | 12.0* | 1.6 | 117.1* | 18.9* | 0.5 | 9.5*
COc1ccc(-c2nc3ccccc3c(=O)[nH]2)cc1 | 7.4* | 2.6 | 110.1* | 0.4 | 12.8* | 2.0 | 105.9* | 23.0* | 1.1 | 8.4*
S=C(Nc1ccccc1)c1nc2ccccc2s1 | 9.2* | 1.4 | 123.7* | 1.1* | 11.6* | 2.2 | 142.3* | 9.9 | 1.1 | 8.9*
CN(C)c1nc(N)nc(-c2nc3ccccc3s2)n1 | 9.3* | 3.4 | 79.7* | 1.6* | 11.1* | 3.0 | 167.0* | / | 1.5 | 15.6*
Cc1ccc(CN2C(=O)CSC(C)C2=O)cc1 (centres undefined) | -0.1 | -0.4 | 0.6 | -1.1 | -0.6 | 0.9 | / | / | / | /
Cc1cc(SCC(=O)c2cccs2)nc2c(C)cccc12 | 6.8* | 0.1 | 82.6* | -0.7 | 2.6 | 1.3 | 99.9* | 64.7* | -0.2 | 2.6
